# Reference: PubChem BioAssay (NCI)
# The panel holds about 79,000 compounds, 15% with a hit somewhere; the sample as a whole holds those more often. Values without a mark were called inactive. The source made the active and inactive calls. Cut-off read from the data, not from the text of the source: active = growth inhibition above about 70%; inactive = the rest.
# How the values were obtained:
# [1] = NCI Yeast Anticancer Drug Screen. Data for the rad52 strain (AID 147);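 note: 0% = growth of vehicle-treated control cultures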; details: S. cerevisiae rad52 mutant growth inhibition, active compounds read high
# Method in brief: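 Vehicle-treated cultures served as the reference for growth inhibition of compound-exposed yeast bearing a DNA repair mutation.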
# [2] = NCI Yeast Anticancer Drug Screen. Data for the wt1 strain (AID 149);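 note: 0% = growth of vehicle-treated wt1 cultures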; details: S. cerevisiae wt1 strain (SPY 50644) growth inhibition, active compounds read high
# Method in brief: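 wt1 yeast, compound-treated; % growth inhibition vs vehicle control.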
# [3] = NCI Yeast Anticancer Drug Screen. Data for the rad50EPP+ strain (AID 151);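 note: 0% = growth of vehicle-treated control cultures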; details: S. cerevisiae rad50 mutant strain, active compounds read high
# Method in brief: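 In this screen, rad50EPP+ yeast were exposed to compounds. Growth inhibition was scored against vehicle-treated controls.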
# [4] = NCI Yeast Anticancer Drug Screen. Data for the rad50 strain (AID 155);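 note: 0% = growth of vehicle-only cultures of the same strain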; details: S. cerevisiae rad50 strain growth inhibition, active compounds read high
# Method in brief: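 Genetically altered yeast (DNA repair pathway); compound treatment; growth inhibition vs vehicle ctrl.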
# [5] = NCI Yeast Anticancer Drug Screen. Data for the mec2-1 strain (AID 157); details: S. cerevisiae mec2-1 strain, active compounds read high
# Method in brief: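 Vehicle-treated cultures served as reference for growth inhibition of compound-exposed mec2-1 yeast.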
# [6] = NCI Yeast Anticancer Drug Screen. Data for the rad14 strain (AID 159);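 note: 0% = growth of vehicle-treated control cultures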; details: S. cerevisiae rad14 strain growth inhibition, active compounds read high
# Method in brief: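 Test compounds were applied to a repair-deficient yeast strain. Its growth was then compared with that of cultures given vehicle alone, and inhibition was expressed relative to those controls.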
# [7] = NCI Yeast Anticancer Drug Screen. Data for the sgs1 mgt1 strain (AID 161);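 note: 0% = growth of cultures given vehicle only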; details: S. cerevisiae sgs1 mgt1 strain, active compounds read high
# Method in brief: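 Mutant yeast exposed to compound; growth scored against vehicle-only wells.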
# [8] = NCI Yeast Anticancer Drug Screen. Data for the CLN2oe strain (AID 163);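 note: 0% = growth of vehicle-only control cultures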; details: S. cerevisiae CLN2oe strain, active compounds read high
# Method in brief: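 Inhibition relative to vehicle-treated yeast is reported. Cells: strain with genetic alteration in cell-cycle control, grown with compound.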
# [9] = NCI Yeast Anticancer Drug Screen. Data for the cln2 rad14 strain (AID 165);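 note: 0% = growth equal to vehicle treated cultures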; details: S. cerevisiae cln2 rad14 strain, active compounds read high
# Method in brief: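 Each compound was tested on cln2 rad14 yeast. Inhibition of growth was calculated against vehicle-exposed controls.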
# [10] = NCI Yeast Anticancer Drug Screen. Data for the bub3 strain (AID 167); details: S. cerevisiae bub3 mutant strain, active compounds read high
# Method in brief: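 Yeast carrying a defined mutation is treated with each compound, and growth is compared with that of vehicle-exposed cells to give inhibition.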
# [11] = NCI Yeast Anticancer Drug Screen. Data for the wt2 strain (AID 169);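 note: 0% = growth of vehicle-treated yeast cultures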; details: S. cerevisiae wt2 strain growth inhibition, active compounds read high
# Method in brief: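 Inhibition of yeast growth was determined after compound treatment, normalised to controls receiving only vehicle.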
# [12] = NCI Yeast Anticancer Drug Screen. Data for the mlh1 rad18 strain (AID 175); details: S. cerevisiae mlh1 rad18 strain growth inhibition, active compounds read high
# Method in brief: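 Vehicle-treated cultures served as the reference for growth inhibition in a yeast strain carrying DNA damage repair alterations exposed to each compound.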
# [13] = NCI Yeast Anticancer Drug Screen. Data for the rad18 strain (AID 177); details: S. cerevisiae rad18 mutant growth inhibition, active compounds read high
# Method in brief: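 Test articles were incubated with altered yeast defective in DNA damage repair. Results are given as inhibition of growth versus vehicle.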
# [14] = NCI Yeast Anticancer Drug Screen. Data for the mgt1 strain (AID 153); details: S. cerevisiae mgt1 mutant growth inhibition, active compounds read high
# Method in brief: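 mgt1 strain exposed; growth vs vehicle control recorded as inhibition.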
# [15] = NCI Yeast Anticancer Drug Screen. Data for the mlh1 strain (AID 171);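 note: 0% = growth of vehicle-treated control cultures of the same strain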; details: S. cerevisiae mlh1 strain growth inhibition, active compounds read high
# Method in brief: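 Vehicle-normalised growth inhibition of a repair- or checkpoint-altered yeast strain following compound treatment.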
# [16] = NCI Yeast Anticancer Drug Screen. Data for the sgs1 strain (AID 173);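 note: 0% = growth of vehicle-only control cultures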; details: S. cerevisiae sgs1 mutant, active compounds read high
# Method in brief: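 Screen format: yeast with repair or checkpoint alterations, compound exposure, growth read relative to vehicle.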
# [17] = at 5.0 µM (retest, dose inferred, filed as 0.5)
# [18] = at 50.0 µM (retest, dose inferred, filed as 5.0)
structure (smiles),measurement,setting,value
Cc1nc2ccccc2cc1C[N+]12CN3CN(CN(C3)C1)C2,growth inhibition,[1]; at 1.2 µM,1%
same,growth inhibition,[1]; at 3.7 µM,3%
same,growth inhibition,[1]; at 11.0 µM,6%
same,growth inhibition,[1]; at 33.0 µM,29%
same,growth inhibition,[1]; at 100.0 µM,90% (active)
same,growth inhibition,[2]; at 1.2 µM,0%
same,growth inhibition,[2]; at 3.7 µM,-2%
same,growth inhibition,[2]; at 11.0 µM,0%
same,growth inhibition,[2]; at 33.0 µM,3%
same,growth inhibition,[2]; at 100.0 µM,20%
same,growth inhibition,[3]; at 1.2 µM,0%
same,growth inhibition,[3]; at 3.7 µM,1%
same,growth inhibition,[3]; at 11.0 µM,1%
same,growth inhibition,[3]; at 33.0 µM,21%
same,growth inhibition,[3]; at 100.0 µM,85% (active)
same,growth inhibition,[4]; at 1.2 µM,1%
same,growth inhibition,[4]; at 3.7 µM,9%
same,growth inhibition,[4]; [17],-7%
same,growth inhibition,[4]; at 11.0 µM,7%
same,growth inhibition,[4]; at 33.0 µM,25%
same,growth inhibition,[4]; [18],55%
same,growth inhibition,[4]; at 50.0 µM,84% (active)
same,growth inhibition,[4]; at 100.0 µM,85% (active)
same,growth inhibition,[5]; at 1.2 µM,2%
same,growth inhibition,[5]; at 3.7 µM,4%
same,growth inhibition,[5]; [17],-2%
same,growth inhibition,[5]; at 11.0 µM,5%
same,growth inhibition,[5]; at 33.0 µM,10%
same,growth inhibition,[5]; [18],28%
same,growth inhibition,[5]; at 50.0 µM,25.1%
same,growth inhibition,[5]; at 100.0 µM,32%
same,growth inhibition,[6]; at 1.2 µM,-2%
same,growth inhibition,[6]; at 3.7 µM,6%
same,growth inhibition,[6]; at 11.0 µM,3%
same,growth inhibition,[6]; at 33.0 µM,11%
same,growth inhibition,[6]; at 100.0 µM,47%
same,growth inhibition,[7]; [17],-6%
same,growth inhibition,[7]; [18],27%
same,growth inhibition,[7]; at 50.0 µM,47.2%
same,growth inhibition,[8]; at 1.2 µM,1%
same,growth inhibition,[8]; at 3.7 µM,1%
same,growth inhibition,[8]; at 11.0 µM,4%
same,growth inhibition,[8]; at 33.0 µM,6%
same,growth inhibition,[8]; at 100.0 µM,25%
same,growth inhibition,[9]; [17],-30%
same,growth inhibition,[9]; [18],4%
same,growth inhibition,[9]; at 50.0 µM,19.9%
same,growth inhibition,[10]; at 1.2 µM,4%
same,growth inhibition,[10]; at 3.7 µM,4%
same,growth inhibition,[10]; [17],6%
same,growth inhibition,[10]; at 11.0 µM,1%
same,growth inhibition,[10]; at 33.0 µM,2%
same,growth inhibition,[10]; [18],2%
same,growth inhibition,[10]; at 50.0 µM,42%
same,growth inhibition,[10]; at 100.0 µM,26%
same,growth inhibition,[11]; at 1.2 µM,1%
same,growth inhibition,[11]; at 3.7 µM,-5%
same,growth inhibition,[11]; at 11.0 µM,4%
same,growth inhibition,[11]; at 33.0 µM,11%
same,growth inhibition,[11]; at 100.0 µM,46%
same,growth inhibition,[12]; [17],-1%
same,growth inhibition,[12]; [18],39%
same,growth inhibition,[12]; at 50.0 µM,68.2%
same,growth inhibition,[13]; at 1.2 µM,-1%
same,growth inhibition,[13]; at 3.7 µM,-2%
same,growth inhibition,[13]; at 11.0 µM,-2%
same,growth inhibition,[13]; at 33.0 µM,16%
same,growth inhibition,[13]; at 100.0 µM,83% (active)
COC(=O)C1c2cc3c(c(O)c2C(O)CC1(C)O)C(=O)c1c(O)cc2c(c1C3=O)OC1OC2(C)C(O)C(N(C)C)C1O (stereo unspecified),growth inhibition,[2]; at 1.2 µM,2%
same,growth inhibition,[2]; at 3.7 µM,1%
same,growth inhibition,[2]; at 11.0 µM,17%
same,growth inhibition,[2]; at 33.0 µM,34%
same,growth inhibition,[2]; at 100.0 µM,75% (active)
same,growth inhibition,[3]; at 1.2 µM,-1%
same,growth inhibition,[3]; at 3.7 µM,18%
same,growth inhibition,[3]; at 11.0 µM,39%
same,growth inhibition,[3]; at 33.0 µM,61%
same,growth inhibition,[3]; at 100.0 µM,65%
same,growth inhibition,[14]; at 1.2 µM,-7%
same,growth inhibition,[14]; at 3.7 µM,9%
same,growth inhibition,[14]; at 11.0 µM,14%
same,growth inhibition,[14]; at 33.0 µM,52%
same,growth inhibition,[14]; at 100.0 µM,95% (active)
same,growth inhibition,[4]; at 1.2 µM,1%
same,growth inhibition,[4]; at 3.7 µM,37%
same,growth inhibition,[4]; [17],24%
same,growth inhibition,[4]; at 11.0 µM,86% (active)
same,growth inhibition,[4]; at 33.0 µM,94% (active)
same,growth inhibition,[4]; [18],64%
same,growth inhibition,[4]; at 50.0 µM,98% (active)
same,growth inhibition,[4]; at 100.0 µM,93% (active)
same,growth inhibition,[5]; at 1.2 µM,-3%
same,growth inhibition,[5]; at 3.7 µM,3%
same,growth inhibition,[5]; [17],12%
same,growth inhibition,[5]; at 11.0 µM,37%
same,growth inhibition,[5]; at 33.0 µM,96% (active)
same,growth inhibition,[5]; [18],92% (active)
same,growth inhibition,[5]; at 50.0 µM,95.3% (active)
same,growth inhibition,[5]; at 100.0 µM,94% (active)
same,growth inhibition,[6]; at 1.2 µM,0%
same,growth inhibition,[6]; at 3.7 µM,16%
same,growth inhibition,[6]; at 11.0 µM,79% (active)
same,growth inhibition,[6]; at 33.0 µM,97% (active)
same,growth inhibition,[6]; at 100.0 µM,92% (active)
same,growth inhibition,[7]; [17],-3%
same,growth inhibition,[7]; [18],15%
same,growth inhibition,[7]; at 50.0 µM,98% (active)
same,growth inhibition,[8]; at 1.2 µM,-7%
same,growth inhibition,[8]; at 3.7 µM,1%
same,growth inhibition,[8]; at 11.0 µM,31%
same,growth inhibition,[8]; at 33.0 µM,73% (active)
same,growth inhibition,[8]; at 100.0 µM,89% (active)
same,growth inhibition,[9]; [17],27%
same,growth inhibition,[9]; [18],85% (active)
same,growth inhibition,[9]; at 50.0 µM,78.2% (active)
same,growth inhibition,[10]; at 1.2 µM,-4%
same,growth inhibition,[10]; at 3.7 µM,3%
same,growth inhibition,[10]; [17],-26%
same,growth inhibition,[10]; at 11.0 µM,55%
same,growth inhibition,[10]; at 33.0 µM,95% (active)
same,growth inhibition,[10]; [18],97% (active)
same,growth inhibition,[10]; at 50.0 µM,90.9% (active)
same,growth inhibition,[10]; at 100.0 µM,93% (active)
same,growth inhibition,[11]; at 1.2 µM,0%
same,growth inhibition,[11]; at 3.7 µM,5%
same,growth inhibition,[11]; at 11.0 µM,28%
same,growth inhibition,[11]; at 33.0 µM,80% (active)
same,growth inhibition,[11]; at 100.0 µM,93% (active)
same,growth inhibition,[15]; at 1.2 µM,-4%
same,growth inhibition,[15]; at 3.7 µM,18%
same,growth inhibition,[15]; at 11.0 µM,70% (active)
same,growth inhibition,[15]; at 33.0 µM,96% (active)
same,growth inhibition,[15]; at 100.0 µM,94% (active)
same,growth inhibition,[16]; at 1.2 µM,-1%
same,growth inhibition,[16]; at 3.7 µM,9%
same,growth inhibition,[16]; at 11.0 µM,40%
same,growth inhibition,[16]; at 33.0 µM,71% (active)
same,growth inhibition,[16]; at 100.0 µM,87% (active)
same,growth inhibition,[12]; [17],9%
same,growth inhibition,[12]; [18],98% (active)
same,growth inhibition,[12]; at 50.0 µM,95.2% (active)
same,growth inhibition,[13]; at 1.2 µM,1%
same,growth inhibition,[13]; at 3.7 µM,13%
same,growth inhibition,[13]; at 11.0 µM,75% (active)
same,growth inhibition,[13]; at 33.0 µM,94% (active)
same,growth inhibition,[13]; at 100.0 µM,91% (active)
